{"source": "paper PMC7826789", "about": "(International Journal of Molecular Sciences, 2021);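 note: KINOMEscan scanMAX binding as percent activity remaining versus control; lower means stronger binding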"}
{"system": "HUNK", "conditions": "Compound Concentration (nM):1000", "units": {"Percent Control": "%"}}
{"compound": "COc1ccc2c(-c3ccnc(Nc4cccc(OC(F)(F)F)c4)n3)cnn2n1", "note": "[GW810372X]", "Percent Control": 88}
{"compound": "CCS(=O)(=O)c1ccc(OC)c(Nc2ncc(-c3cccc(OC)c3)o2)c1", "note": "[GW580509X]", "Percent Control": 100}
{"compound": "CC1=C(C(=O)Nc2ccc3[nH]ncc3c2)C(c2ccc3ccccc3c2)CC(=O)N1", "note": "(stereo not drawn) [GSK270822A]", "Percent Control": 91}
{"compound": "COc1cccc(-c2c[nH]c3c(N/N=C/c4ccncc4)ncnc23)c1", "note": "[GW814408X]", "Percent Control": 73}
{"compound": "Cl.O=C(Nc1ccc(Oc2ccc3[nH]c(NC(=O)c4ccco4)nc3c2)cc1)Nc1cc(C(F)(F)F)ccc1F", "note": "[GW683134A]", "Percent Control": 63}
{"compound": "COC(=O)Nc1nc2ccc(Oc3ccc(NC(=O)Nc4cc(C(F)(F)F)ccc4F)cc3)cc2s1.Cl", "note": "[GW693917A]", "Percent Control": 100}
{"compound": "COc1cc(N2CCN(C(C)C)CC2)ccc1Nc1nc(Nc2ccc(F)cc2C(=O)NC[C@@H](O)CO)c2cc[nH]c2n1", "note": "[GSK1392956A]", "Percent Control": 83}
{"compound": "COc1cc2ncn(-c3cc(O[C@H](C)c4ccccc4Cl)c(C(N)=O)s3)c2cc1OC", "note": "[GSK237701A]", "Percent Control": 100}
{"compound": "Cl.c1ccc(Cc2nc3ccc(Nc4ncnc5ccccc45)cc3[nH]2)cc1", "note": "[GR269666A]", "Percent Control": 100}
{"compound": "COc1cc(C)c(N(C)C(=O)CN(C)C)cc1Nc1nc(Nc2cccc(F)c2C(N)=O)c2cc[nH]c2n1", "note": "[GSK2219385]", "Percent Control": 100}
{"compound": "NS(=O)(=O)c1ccc(N/N=C2\\C(=O)Nc3ccc(C(=O)NCCc4c[nH]cn4)cc32)cc1", "note": "[GW300660X]", "Percent Control": 100}
{"compound": "CCS(=O)(=O)c1ccc(OC)c(Nc2ncc(-c3cccc(F)c3)o2)c1", "note": "[GW621970X]", "Percent Control": 100}
{"compound": "CN(C)CCNC(=O)Nc1ccc(N(C)c2ccnc(Nc3ccc(CS(C)(=O)=O)cc3)n2)cc1.Cl", "note": "[GW830900A]", "Percent Control": 55}
{"compound": "COc1cc(/C=N/Nc2ncnc3[nH]ncc23)ccc1O", "note": "[GW578748X]", "Percent Control": 100}
{"compound": "COc1ccc2cc(-c3c(-c4ccncc4)nc(-c4ccc(S(C)(=O)=O)cc4C)n3C)ccc2c1", "note": "[SB-633825]", "Percent Control": 100}
{"compound": "COc1ccc(COc2ccc(Cc3cnc(N)nc3N)cc2OC)cc1", "note": "[GW632580X]", "Percent Control": 72}
{"compound": "COc1cccc(-n2ncc3c(N/N=C/c4ccncc4)ncnc32)c1", "note": "[GW784752X]", "Percent Control": 95}
{"compound": "CN(C)c1cc2c(Nc3ccc4c(cnn4Cc4ccccc4)c3)ncnc2cn1", "note": "[GW282974X]", "Percent Control": 100}
{"compound": "Cc1cc(O)cc(C)c1/C=C/c1cncc(C(N)=O)c1", "note": "[GW435821X]", "Percent Control": 100}
{"compound": "NS(=O)(=O)c1ccc(N/N=C2\\C(=O)Nc3ccc(-c4cnco4)cc32)cc1", "note": "[GW276655]", "Percent Control": 61}
{"compound": "O=C(Nc1n[nH]c2nc(-c3ccc(O)cc3)c(Br)cc12)C1CC1", "note": "[SB-725317]", "Percent Control": 100}
{"compound": "NS(=O)(=O)c1ccc(Nc2ncc(-c3ccccc3)o2)cc1", "note": "[GW572399X]", "Percent Control": 92}
{"compound": "Cl.O=C(O[C@H]1CN[C@H](C#Cc2cc3ncnc(Nc4ccc5c(cnn5Cc5ccccc5)c4)c3s2)C1)N1CCOCC1", "note": "[GSK200398A]", "Percent Control": 100}
{"compound": "COc1ccccc1-c1cc(/C=C2\\C(=O)Nc3ncc(Br)cc32)cc(Br)c1O", "note": "[GW442130X]", "Percent Control": 69}
{"compound": "CC1=C(C(=O)Nc2ccc3[nH]ncc3c2)C(c2ccc(Cl)c(Cl)c2)CC(=O)N1", "note": "(stereo not drawn) [GSK299115A]", "Percent Control": 80}
{"compound": "COc1cc2ncnc(Nc3ccc4c(cnn4Cc4ccccc4)c3)c2cc1OC.Cl", "note": "[GW282449A]", "Percent Control": 92}
{"compound": "O=C1Nc2ccc(C(=O)c3ccco3)cc2C1=Cc1cc(Cl)c(O)c(Cl)c1", "note": "[GW406108X]", "Percent Control": 46}
{"compound": "CC(C)COC(=O)c1ccc2c(c1)/C(=C/Nc1ccc(S(N)(=O)=O)cc1)C(=O)N2", "note": "[GW416981X]", "Percent Control": 100}
{"compound": "Cl.O=S1CCN(Cc2ccc(-c3ccc4ncnc(Nc5ccc(OCc6ccccc6)c(F)c5)c4c3)o2)CC1", "note": "[GW576924A]", "Percent Control": 100}
{"compound": "CCn1c(-c2nonc2N)nc2c(C#CC(C)(C)O)nc(OCCNC)cc21.Cl", "note": "[GSK949675]", "Percent Control": 89}
{"compound": "COc1cc(C=NNc2ncnc3c2cnn3-c2ccccc2)ccc1O", "note": "[GW513184X]", "Percent Control": 58}
{"compound": "Cl.O=C(Nc1ccc(Oc2ccc3[nH]c(NC(=O)c4ccccc4)nc3c2)cc1)Nc1cc(C(F)(F)F)ccc1F", "note": "[GW709042A]", "Percent Control": 90}
{"compound": "Nc1ncnc2occ(-c3ccc(NC(=O)Nc4cc(C(F)(F)F)ccc4F)cc3)c12", "note": "[GW770249X]", "Percent Control": 97}
